These results are taken from PubChem BioAssay AID651710 (Broad Institute, 2012).

“And” between values parts separate entries of the source, which are not always exact repeats. Equal values may be shown once. Among all 360,000 compounds or so, about 1,600 (0.44%) were called active.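 The calls were made as follows: active = every replicate showing at least 50% inhibition; inconclusive = mean inhibition at least 50% but not in every replicate; inactive = the rest.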 What follows is part of a selection rich in actives, with near analogues and random picks from the rest.

The target in the experiment is DNA repair protein RAD52 homolog (Homo sapiens) (UniProt P43351). In words: blockers of RAD52 strand annealing activity – biochemical, FRET, single point, set 2, primary screen (AID 651710). The note with it: recombinant RAD52 DNA annealing, FRET fluorescence; at 18.7 µM; hits give high values.
DNA repair protein RAD52 homolog (Homo sapiens), sequence (P43351 whole entry, looked up): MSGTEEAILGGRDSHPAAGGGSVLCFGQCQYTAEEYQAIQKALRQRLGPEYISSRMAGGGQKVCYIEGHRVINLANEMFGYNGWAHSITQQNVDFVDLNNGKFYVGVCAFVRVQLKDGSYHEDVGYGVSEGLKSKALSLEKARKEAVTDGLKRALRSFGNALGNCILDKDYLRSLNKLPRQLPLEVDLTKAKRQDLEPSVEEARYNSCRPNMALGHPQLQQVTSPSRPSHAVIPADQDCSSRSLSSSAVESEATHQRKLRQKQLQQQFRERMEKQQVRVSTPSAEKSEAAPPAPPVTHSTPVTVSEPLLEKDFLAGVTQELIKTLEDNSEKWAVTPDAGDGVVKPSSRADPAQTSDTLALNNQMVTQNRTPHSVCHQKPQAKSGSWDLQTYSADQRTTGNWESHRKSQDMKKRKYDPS
The term inhibition denotes the relative decrease from the control value, in per cent. Consider `Cn1c(=O)n(C)c2cc(C(=O)Nc3ccc(Br)cc3)ccc21`, for which the inhibition is -11.5% (inactive).

For `COc1ccccc1C#Cc1cnc2c(c1)C(=O)N([C@@H](C)CO)C[C@@H](C)[C@@H](CN(C)C(=O)CN(C)C)O2`, the inhibition is 51.1% (active).

Take `C[C@H](CO)N1C[C@H](C)[C@H](CN(C)C)Oc2ccc(NC(=O)Nc3ccc(F)cc3)cc2CC1=O`: the inhibition was -3.53% (inactive).

Turning to `CCc1ccc(S(=O)(=O)NCC(O)COc2ccc(OC)cc2)cc1` (stereo not given), the inhibition is -8.48% (inactive). As for `C[C@H](CO)N1C[C@H](C)[C@H](CN(C)C(=O)Nc2ccc(C(F)(F)F)cc2)Oc2ccc(NS(C)(=O)=O)cc2CC1=O`, the inhibition was -1.01% (inactive). Consider `COCC(=O)N1CC(=O)N2[C@H](CO)[C@@H](c3ccc(-c4ccncc4)cc3)[C@H]2C1`, for which the inhibition is -7.77% (inactive). On to `Cc1onc(-c2ccccc2)c1C(=O)N=C(N)c1ccc(Cl)cc1`, for which the inhibition was -19.5% (inactive). In the case of `Cc1cccc(-c2nc3ccc(C(=O)NCCN4CCN(C)CC4)cc3nc2-c2cccc(C)c2)c1`, the inhibition was 68% (active). As for `CN(C)CCNC(=O)c1ccc(Cl)c2cc3ccccc3nc12`, the inhibition is 94.5% (active). Regarding `CC(=O)NCCn1c(SCC(=O)Nc2ccc(C)cc2)nc2ccccc2c1=O`, the inhibition is -11.4% (inactive). Take `CO[C@@H]1CN(C)C(=O)c2cc(NS(=O)(=O)c3cn(C)cn3)ccc2OC[C@@H](C)N(CCC(F)(F)F)C[C@H]1C`: the inhibition was 7.94% (inactive). Take `COC(=O)Cc1nnn2c1[C@H](C)[C@@H](OC)c1cc(Br)ccc1-2`: the inhibition was -4.62% (inactive). For the molecule `COc1ccccc1C(=O)Nc1ccc2c(c1)C(=O)N(C)C[C@@H](OC)[C@@H](C)CN(CC1CC1)[C@@H](C)CO2`, the inhibition is 14.3% (inactive). Consider `CN(C)C(=O)c1cccc(-c2ccccc2[C@@H]2[C@@H](CO)N(C(=O)C3CCCCC3)[C@H]2C#N)c1`, for which the inhibition is 6.38% (inactive). For the molecule `O=C(CN1CCOCC1)N1CC(=O)N2[C@H](C1)[C@H](c1ccc(/C=C/c3ccccc3)cc1)[C@@H]2CO`, the inhibition was -3.93% (inactive).

As to `Cc1cccc(C)c1OCCN1CCOCC1`, the inhibition was -1.02% (inactive). Consider `Cn1cnc(S(=O)(=O)N[C@H]2C=C[C@H](CC(=O)NCC3CCCCC3)O[C@@H]2CO)c1`, for which the inhibition was 2.08% (inactive). `COc1ccc(NC(=O)N(C)C[C@@H]2Oc3c(NS(=O)(=O)c4ccc(OC)cc4)cccc3C(=O)N([C@H](C)CO)C[C@@H]2C)cc1`: the inhibition is -3.75% (inactive). With `C[C@@H]1CN([C@H](C)CO)C(=O)Cc2cc(N(C)C)ccc2O[C@H]1CN(C)S(C)(=O)=O`, the inhibition was -4.07% (inactive).

With `COc1ccc(-c2cn(CC[C@H]3CC[C@@H](NC(=O)CCN4CCCCC4)[C@H](CO)O3)nn2)cc1`, the inhibition was -7.25% (inactive). For `CN(C)CC(=O)Nc1ccc2c(c1)[C@H]1C[C@@H](CC(=O)NCc3ccc(-c4ccccc4)cc3)O[C@H](CO)[C@H]1O2` the value was 60.2% (active). For `Cc1ccc(C(=O)N/C(=C\c2ccc(F)cc2)C(=O)NCCN2CCOCC2)cc1`, the inhibition is -4.68% (inactive). As to `CCN1CCCC1CNC(=O)c1ccc2c(c1)NC(=O)/C(=C\c1ccccc1F)S2` (stereo not given), the inhibition was 87.1% (active). As to `CC(=O)N1[C@@H](CO)[C@H](c2ccccc2)[C@@H]1CN(C(=O)c1ccccc1)C(C)C`, the inhibition was -18% (inactive). As for `C[C@H](CO)N1C[C@H](C)[C@@H](CN(C)Cc2ccc(Cl)c(Cl)c2)Oc2ccc(NS(=O)(=O)c3ccccc3)cc2C1=O`, the inhibition was -11.9% (inactive). For `COc1ccc2[nH]c3c(C)c4cc[n+](C)cc4c(C)c3c2c1` the value was 94.3% (active); for `O=C(NC1CCC1)[C@H]1[C@H](CO)[C@H]2Cn3c(ccc(C4=CCCCC4)c3=O)[C@@H]1N2CC1CC1`, 1.51% (inactive); for `Cc1cc(C)n(-c2nnc(N3CCN(c4ccccc4)CC3)nn2)n1`, -6.3% (inactive).

Turning to `COCCOC(=O)N1C(=O)[C@@]2(c3cc(C#CCNC(N)=O)ccc31)[C@H](C(=O)N1CCN(c3ncccn3)CC1)[C@H]1C(=O)O[C@H](c3ccccc3)[C@H](c3ccccc3)N1[C@@H]2c1ccccc1OCCO`, the inhibition was 31.5% (inactive). In the case of `C[C@@H]1CN([C@H](C)CO)C(=O)CCCn2cc(nn2)CO[C@H]1CN(C)C(=O)Nc1ccc(N2CCCCC2)cc1`, the inhibition was -12.3% (inactive) and -1.13% (inactive) and -23.2% (inactive). As for `Nc1c(C(=O)OCC(=O)Nc2ccc(OC(F)F)cc2)[nH]c(=O)[nH]c1=O`, the inhibition is -4.75% (inactive). Turning to `COc1cccc(NC(=O)N[C@H]2C=C[C@H](CC(=O)NCc3ccccn3)O[C@@H]2CO)c1`, the inhibition is -25.9% (inactive). The result for `CCN(CC(=O)Nc1ccc(NC(C)=O)cc1)C(=O)C1CC(=O)N(c2ccc3c(c2)OCCO3)C1` (stereo not given) reads 74.7% (active). Consider `CCCN(C)C[C@H]1Oc2cc(C#CC3CCCC3)ccc2S(=O)(=O)N([C@H](C)CO)C[C@@H]1C`, for which the inhibition is -63.3% (inactive). For `NC(N)=Nc1nc(-c2ccccc2)c2cc(Cl)ccc2n1` the value was 84.7% (active). Consider `CC(O)c1ccc(OCCN(C)c2ccccn2)cc1` (stereo not given), for which the inhibition was -7.28% (inactive). The result for `COCc1c(C(=O)OCC(=O)Nc2ccc(OC(F)F)cc2)oc2ccccc12` reads -1.64% (inactive). The result for `COc1ccc(N(Cc2ccc(N(C)C)cc2)C(=O)c2ccc(S(C)(=O)=O)cc2)cc1` reads 2.51% (inactive); that for `CCN1CCN(CCNC(=O)c2ccc(/C=C3/Sc4ccccc4N(Cc4cccc(C)c4)C3=O)cc2)CC1`, 51.6% (active); that for `CC(C)[C@@H](C)/C=C/[C@@H](C)[C@H]1CC[C@@H]2[C@]1(C)CCC1[C@]23C=C[C@]2(C[C@@H](O)CC[C@]12C)N(c1ccc([N+](=O)[O-])cn1)O3` (stereo not given in full), 73.5% (active). With `CC(C)CC#Cc1ccc2c(c1)O[C@H](CN(C)S(=O)(=O)c1cccc(F)c1)[C@@H](C)CN([C@@H](C)CO)S2(=O)=O`, the inhibition is 10.9% (inactive). As to `O=C(C[C@@H]1CC[C@@H]2[C@H](COC[C@H](O)CN2S(=O)(=O)c2ccc(Cl)cc2)O1)N[C@@H]1CCN(Cc2ccccc2)C1`, the inhibition was 17.8% (inactive). As for `CC(Nc1nc(N2CCN(CCO)CC2)nc2ccccc12)c1ccccc1` (stereo not given), the inhibition is -10.7% (inactive). The result for `COc1ccc(CNC(=O)C[C@H]2C[C@H]3c4cc(NS(C)(=O)=O)ccc4O[C@H]3[C@@H](CO)O2)cc1` reads 9.84% (inactive). As for `C[C@@H]1CCCCO[C@H](CN(C)Cc2ccccc2)[C@H](C)CN([C@H](C)CO)C(=O)c2cc(NS(=O)(=O)c3ccc(Cl)cc3)ccc2O1`, the inhibition was 53.1% (active).
